About 83,000 compounds went through this panel and 20% of them were active in at least one assay; those are over-represented in the sample as a whole.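 Compound tested at a single concentration for 48 hours in 96-well plates; a percent growth value below 10 was scored as active.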 Activity calls are given as the source filed them.

In one experiment the test system is SF-295 CNS. The experiment can be described thus: NCI-60 one-dose screen, 48 h (100 = growth as untreated, 0 = no growth, -100 = all killed). To be noted: 10 µM unless noted.
Consider `C=C(C)[C@@H]1CC[C@]2(CNCCO)CC[C@]3(C)[C@H](CC[C@@H]4[C@@]5(C)CCC(N)[C@@](C)(CO)[C@@H]5CC[C@]43C)[C@@H]12` (stereo partly drawn), for which the growth was -19.6% (active).
Turning to `O=S(=O)(NCCNc1cc(-c2c(-c3cccc(O)c3)nc3sccn23)ccn1)c1ccc(Cl)cc1`, the growth is 85% (inactive).
Still for that read-out and setting: the value for `CC(C)(C)Nc1c(-c2c3ccccc3cc3ccccc23)nc2ccccn12` was 69.7% (inactive); that for `CN(C)CCOC(=O)Nc1ccc(Cl)cc1` was 103% (inactive); that for `CCOc1ccc(-c2nc3ccc(-c4nc5ccc(N6CCN(C)CC6)cc5[nH]4)cc3[nH]2)cc1OCC` was 27.2% (inactive).
For the compound `N[C@H]1CCC[C@@H]1NCCCCN1C(=O)c2cccc3cccc(c23)C1=O`, the growth is 71.9% (inactive).
Turning to `COc1ccc(/C=C(\C#N)n2nnc3cc(F)c(F)cc32)c(OC)c1OC`, the growth was 105% (inactive).
The same measure, in the same setting: the value for `COc1cc2ccccc2cc1C(=O)NC(=S)Nc1ccc(-c2nc3ccccc3[nH]2)cc1` was 80.5% (inactive); that for `Cc1ccc(/C=C(\C#N)n2nnc3cc(Cl)c(Cl)cc32)cc1` was -0.103% (active); that for `CC(C)(O)c1cccc(F)c1` was 106% (inactive).
For the compound `O=C1Nc2ccc(Cl)cc2/C1=N/N=C/c1c[nH]c2ccccc12`, the growth was 103% (inactive).
In the case of `N#Cc1c(-c2ccccc2)nc(SCC2CO2)nc1N1CCOCC1` (stereo not drawn), the growth was 9.14% (active).
As to `COc1cc2c(cc1OC)-c1ccc3cc4c(cc3c1N(CCCN(C)C)C2)OCO4`, the growth was 42.7% (inactive).
On to `C=C1C(=O)O[C@H]2[C@H]1CC/C(Cn1cc(CNCCc3c[nH]c4ccc(Cl)cc34)nn1)=C\CC[C@@]1(C)O[C@@H]21`, for which the growth is 95.4% (inactive).
Same read-out and setting: the value for `C#CC[C@H](N)C(=O)O` was 102% [20 µM] (inactive); that for `O=C(Oc1ccc([N+](=O)[O-])cc1)c1ccc(CBr)cc1` was 103% (inactive); that for `OC(CBr)c1ccnc2ccccc12` (stereo not drawn) was 96.6% (inactive).
Turning to `CCCNCC(=O)Nc1ccc(C(=O)OC(C)(C)CC)cc1`, the growth is 103% (inactive).
As for `CC(=O)c1cc2c(o1)C(=O)c1ccccc1C2=O`, the growth is -93.4% (active).
`CS(=O)(=O)c1ccc(-c2[nH]c3ccc(F)cc3c2/C=N/NC(N)=S)cc1`: the growth is 13.9% (inactive).
`CC(C)c1ccc(C(=O)OC(=O)c2ccc(C(C)C)cc2)cc1`: the growth is 98.9% (inactive).
Turning to `N=C(N)c1ccc(-c2ccc(-c3ccc(Cl)c(Cl)c3)o2)nc1`, the growth was -70.1% (active).
For the compound `N#C/C=C(\c1ccc([N+](=O)[O-])cc1)n1nnc2cc(Cl)c(Cl)cc21`, the growth was 14.1% (inactive).
Same read-out and setting: the value for `CS(=O)(=O)c1ccc(-c2nc3cc(Cl)ccc3n2CC(=O)NO)cc1` was 98% (inactive); that for `CC(=O)Nc1cccc(C2=CC(c3ccc(C)cc3)n3ncnc3N2)c1` (stereo not drawn) was 114% (inactive).
Turning to `CCn1c(Sc2nnc(NC(=O)CCN3CCCC3)s2)nc2c1c(=O)n(C)c(=O)n2C`, the growth is 107% (inactive).
Take `N#Cc1c(NC(=O)c2cccc(C(F)(F)F)c2)sc2c1CCC(=O)C2`: the growth was -6.4% (active).
The same measure, in the same setting: then `CC(C)(C)c1ccc(C(=O)Nc2sc3c(c2C(N)=O)CCC(=O)C3)cc1`, with -48.3% (active).
Regarding `CCOC(=O)c1c(C)nc2c(c1N)/C(=C/c1cc(OC)c(OC)c(OC)c1)C(=O)N2c1ccc(OC)cc1`, the growth is 88.1% (inactive).
The same measure, in the same setting: then `Nc1nc(Nc2ccc(Cl)cc2)nn1S(=O)(=O)c1ccc(-c2ccc(F)cc2)cc1`, with 99.1% (inactive); and `CCNCCNc1cc(-c2ccc(C(F)(F)F)cc2)c(C#N)c2nc3cc(Cl)c(Cl)cc3n12`, with -91.2% (active).
Regarding `C=CCN1C(=O)[C@]2(SC1=S)[C@H](c1cccc(Cl)c1)CN(C)[C@]21C(=O)NC2C=CC(Cl)=C[C@H]21` (stereo partly drawn), the growth is 32.1% (inactive).
For the compound `O=C(/C=C/C12c3ccccc3C(c3ccccc31)C1C(=O)N(c3ccccc3)C(=O)C12)c1ccccc1` (stereo not drawn), the growth was -3.2% (active).
`O=S(=O)(Nc1ccsc1-c1nc(-c2ccccc2)no1)c1cc(Cl)cc(Cl)c1`: the growth was 98.3% (inactive).
Turning to `CNC1(C#N)CCN(Cc2ccccc2)CC1`, the growth is 95.2% (inactive).
For `COc1cc2cc(Oc3ccc(NC(=O)Nc4cc(C(F)(F)F)cc(C(F)(F)F)c4)cc3)c(C)nc2cc1OCCN1CCCCC1`, the growth is -81.8% (active).
Still for that read-out and setting: then `CC(C)n1nc(C#Cc2cccc3cc(-c4cccc(C(F)(F)F)c4)ncc23)c2c(N)ncnc21`, with 91% (inactive); and `N[C@@H]1CCC[C@H]1NCCCCN1C(=O)c2cccc3cccc(c23)C1=O`, with 84.4% (inactive); and `CCN(CC)CCOC(=O)N1c2ccccc2Sc2ccccc21`, with 93.8% (inactive).

Another experiment deals with SF-539 CNS. The experiment is described as above. To be noted: 10 µM unless noted.
For `C=C(C)[C@@H]1CC[C@]2(CNCCO)CC[C@]3(C)[C@H](CC[C@@H]4[C@@]5(C)CCC(N)[C@@](C)(CO)[C@@H]5CC[C@]43C)[C@@H]12` (stereo partly drawn), the growth was -80.5% (active).
The same measure, in the same setting: the value for `O=S(=O)(NCCNc1cc(-c2c(-c3cccc(O)c3)nc3sccn23)ccn1)c1ccc(Cl)cc1` was 91.8% (inactive).
Consider `CC(C)(C)Nc1c(-c2c3ccccc3cc3ccccc23)nc2ccccn12`, for which the growth was 78.2% (inactive).
For `CN(C)CCOC(=O)Nc1ccc(Cl)cc1`, the growth is 102% (inactive).
With `CCOc1ccc(-c2nc3ccc(-c4nc5ccc(N6CCN(C)CC6)cc5[nH]4)cc3[nH]2)cc1OCC`, the growth was -42.7% (active).
Take `N[C@H]1CCC[C@@H]1NCCCCN1C(=O)c2cccc3cccc(c23)C1=O`: the growth was 29.7% (inactive).
`COc1ccc(/C=C(\C#N)n2nnc3cc(F)c(F)cc32)c(OC)c1OC`: the growth was 92.1% (inactive).
As to `COc1cc2ccccc2cc1C(=O)NC(=S)Nc1ccc(-c2nc3ccccc3[nH]2)cc1`, the growth is 14.7% (inactive).
On the same count and under the same terms, the value for `Cc1ccc(/C=C(\C#N)n2nnc3cc(Cl)c(Cl)cc32)cc1` was -13.1% (active); that for `CC(C)(O)c1cccc(F)c1` was 88% (inactive).
For the compound `O=C1Nc2ccc(Cl)cc2/C1=N/N=C/c1c[nH]c2ccccc12`, the growth is 82.6% (inactive).
Turning to `N#Cc1c(-c2ccccc2)nc(SCC2CO2)nc1N1CCOCC1` (stereo not drawn), the growth was 85.6% (inactive).
In the case of `COc1cc2c(cc1OC)-c1ccc3cc4c(cc3c1N(CCCN(C)C)C2)OCO4`, the growth is 40.2% (inactive).
As for `C=C1C(=O)O[C@H]2[C@H]1CC/C(Cn1cc(CNCCc3c[nH]c4ccc(Cl)cc34)nn1)=C\CC[C@@]1(C)O[C@@H]21`, the growth is 53.6% (inactive).
For `C#CC[C@H](N)C(=O)O`, the growth is 96% [20 µM] (inactive).
In the case of `O=C(Oc1ccc([N+](=O)[O-])cc1)c1ccc(CBr)cc1`, the growth is 97% (inactive).
On to `OC(CBr)c1ccnc2ccccc12` (stereo not drawn), for which the growth was 102% (inactive).
On the same count and under the same terms, the value for `CCCNCC(=O)Nc1ccc(C(=O)OC(C)(C)CC)cc1` was 108% (inactive).
The same measure, in the same setting: then `CC(=O)c1cc2c(o1)C(=O)c1ccccc1C2=O`, with -98.5% (active); and `CS(=O)(=O)c1ccc(-c2[nH]c3ccc(F)cc3c2/C=N/NC(N)=S)cc1`, with -21.2% (active); and `CC(C)c1ccc(C(=O)OC(=O)c2ccc(C(C)C)cc2)cc1`, with 108% (inactive).
On to `N=C(N)c1ccc(-c2ccc(-c3ccc(Cl)c(Cl)c3)o2)nc1`, for which the growth is 38.8% (inactive).
`N#C/C=C(\c1ccc([N+](=O)[O-])cc1)n1nnc2cc(Cl)c(Cl)cc21`: the growth was -9.65% (active).
The same measure, in the same setting: the value for `CS(=O)(=O)c1ccc(-c2nc3cc(Cl)ccc3n2CC(=O)NO)cc1` was 101% (inactive); that for `CC(=O)Nc1cccc(C2=CC(c3ccc(C)cc3)n3ncnc3N2)c1` (stereo not drawn) was 95.3% (inactive).
The same measure, in the same setting: then `CCn1c(Sc2nnc(NC(=O)CCN3CCCC3)s2)nc2c1c(=O)n(C)c(=O)n2C`, with 98.4% (inactive).
The same measure, in the same setting: then `N#Cc1c(NC(=O)c2cccc(C(F)(F)F)c2)sc2c1CCC(=O)C2`, with -57.8% (active); and `CC(C)(C)c1ccc(C(=O)Nc2sc3c(c2C(N)=O)CCC(=O)C3)cc1`, with -77.8% (active).
With `CCOC(=O)c1c(C)nc2c(c1N)/C(=C/c1cc(OC)c(OC)c(OC)c1)C(=O)N2c1ccc(OC)cc1`, the growth was 80.2% (inactive).
As for `Nc1nc(Nc2ccc(Cl)cc2)nn1S(=O)(=O)c1ccc(-c2ccc(F)cc2)cc1`, the growth was 94% (inactive).
Consider `CCNCCNc1cc(-c2ccc(C(F)(F)F)cc2)c(C#N)c2nc3cc(Cl)c(Cl)cc3n12`, for which the growth is -92.9% (active).
As to `C=CCN1C(=O)[C@]2(SC1=S)[C@H](c1cccc(Cl)c1)CN(C)[C@]21C(=O)NC2C=CC(Cl)=C[C@H]21` (stereo partly drawn), the growth is 81.1% (inactive).
`O=C(/C=C/C12c3ccccc3C(c3ccccc31)C1C(=O)N(c3ccccc3)C(=O)C12)c1ccccc1` (stereo not drawn): the growth was -3.29% (active).
`O=S(=O)(Nc1ccsc1-c1nc(-c2ccccc2)no1)c1cc(Cl)cc(Cl)c1`: the growth was 91.4% (inactive).
Turning to `CNC1(C#N)CCN(Cc2ccccc2)CC1`, the growth is 100% (inactive).
Regarding `COc1cc2cc(Oc3ccc(NC(=O)Nc4cc(C(F)(F)F)cc(C(F)(F)F)c4)cc3)c(C)nc2cc1OCCN1CCCCC1`, the growth is -94% (active).
As for `CC(C)n1nc(C#Cc2cccc3cc(-c4cccc(C(F)(F)F)c4)ncc23)c2c(N)ncnc21`, the growth is 54.4% (inactive).
For `N[C@@H]1CCC[C@H]1NCCCCN1C(=O)c2cccc3cccc(c23)C1=O`, the growth was 7.65% (active).
The same measure, in the same setting: the value for `CCN(CC)CCOC(=O)N1c2ccccc2Sc2ccccc21` was 100% (inactive).

(Values after PubChem BioAssay (NCI).)
